# Screening results (PubChem BioAssay)
# SARS PLP yeast: qHTS of Yeast-based Assay for SARS-CoV PLP. S. cerevisiae expressing SARS-CoV PLpro, growth rescue. Potency, µM (doses to about 32.9 µM), usual class: activators. 330,000 tested, 0.19% active; note: nearly all actives have a fitted effect of over 55% in size
# Shiga inhibitor: A qHTS for Small Molecule Inhibitors of Shiga Toxin; 290,000 tested, 9.2% active; AID 2315, 2010; Vero cells, Shiga toxin protein synthesis inhibition reporter; inhibition, % at 38.7 µM; in the data active = inhibition mostly above about 28%, no sharp cut-off; inactive = mostly below about 43%
# Cycloheximide cs: Cycloheximide Counterscreen for Small Molecule Inhibitors of Shiga Toxin; cell reporter, cycloheximide protein synthesis inhibition counterscreen; max response, %; 300,000 tested, 12% active; in the data active = max response mostly above about 13%, no sharp cut-off; inactive = mostly below about 14%; note: read at 38.3 µM for the half of the compounds with a filed dose
# Tb PYK inh: qHTS of Trypanosoma Brucei Inhibitors; AID 624173, 2012; pyruvate kinase (Trypanosoma brucei), Q57TT1; TbPYK enzyme, Kinase-Glo Plus ATP luminescence, 45 min; 410,000 tested, 0.12% active; Potency, µM (doses to about 76.8 µM), hits mostly inhibitors; active = well fitted curve in the direction sought with a large enough effect; inconclusive = small, poorly fitted or top-dose-only effect, or another doubt; inactive = no such curve, though single readings can be large; an effect the other way counts as inactive or inconclusive; note: nearly all actives have a fitted effect of over 50% in size
#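 T. brucei PYK with substrate was exposed to pin-transferred compounds across a concentration series, then started with 130 uM ADP (final). After 45 min at room temperature, Kinase-Glo Plus luminescence was read, normalized and curve-fitted.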
# NS1 function inh: qHTS Assay for Inhibitors of Influenza NS1 Protein Function | Potency, µM (series often up to 46.1 µM) | 270,000 tested, 0.4% active | AID 2326, 2010; note: actives are rising curves; nearly all actives have a fitted effect of over 50% in size
#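 OD600 was taken as the measure of yeast growth restored by compound in an NS1-expressing S. cerevisiae strain. Cells had been washed out of glucose medium and diluted 1:100 into galactose -URA medium, pH 6.0.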
# LmPK inh: qHTS Assay for Inhibitors of Leishmania Mexicana Pyruvate Kinase (LmPK) | purified LmPK, Kinase-Glo ATP luminescence, 1 h | 290,000 tested, 0.37% active | Potency, µM (top dose mostly 57.5 µM), hits mostly inhibitors | AID 1721, 2009; active = well fitted curve in the direction sought with a large enough effect; inconclusive = small, poorly fitted or top-dose-only effect, or another doubt; inactive = no such curve, though single readings can be large; an effect the other way counts as inactive or inconclusive
# Target sequence (Q27686 whole entry, looked up): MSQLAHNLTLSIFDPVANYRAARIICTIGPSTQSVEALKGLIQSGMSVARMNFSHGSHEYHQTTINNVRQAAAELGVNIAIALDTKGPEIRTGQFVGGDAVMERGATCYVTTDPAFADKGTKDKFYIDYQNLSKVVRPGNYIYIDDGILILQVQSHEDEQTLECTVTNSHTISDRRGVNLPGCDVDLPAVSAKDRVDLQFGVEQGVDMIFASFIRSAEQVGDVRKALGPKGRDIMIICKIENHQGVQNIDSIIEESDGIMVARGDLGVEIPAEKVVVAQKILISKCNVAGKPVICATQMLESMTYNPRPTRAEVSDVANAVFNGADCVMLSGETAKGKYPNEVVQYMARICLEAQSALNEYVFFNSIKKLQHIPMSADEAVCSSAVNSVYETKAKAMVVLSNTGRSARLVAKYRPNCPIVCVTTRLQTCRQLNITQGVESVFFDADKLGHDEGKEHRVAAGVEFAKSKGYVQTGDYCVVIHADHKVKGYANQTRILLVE
#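 ATP generated from ADP (0.1 mM) and PEP (0.5 mM) by 0.1 nM LmPK over 1 h at room temperature (pH 7.2 imidazole buffer) was detected by coupled luciferase luminescence. Values were normalized to uninhibited and no-enzyme wells.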
# A number is an active result; 0 = inactive; ? = inconclusive; - = not tested or not shown. This excerpt belongs to a sample that is enriched for hits. Unless noted, calls come from the whole dose curve.
SMILES,SARS PLP yeast,Shiga inhibitor,Cycloheximide cs,Tb PYK inh,NS1 function inh,LmPK inh
O=C(Nc1nnc(SCc2ccc(F)cc2)s1)c1ccccn1,0,93,40,0,-,0
O=C(CSc1nc(O)cc(=O)n1-c1ccccc1)c1ccc(Br)cc1,0,0,24.4,0,?,0
CC(C)Cn1c(SCc2nc3ccccc3c(=O)[nH]2)nc2ccccc2c1=O,0,0,0,0,0,0
O=C(CSC1=NS(=O)(=O)c2ccccc2N1)NCCc1ccccc1,0,-,-,0,-,-
Cc1cccc(OCCn2cc(/C=N/NC(=O)c3ccncc3)c3ccccc32)c1,?,28,11,0,0,0
O=C(Nc1ccccc1)[C@@H]1CC=C[C@@H]2CCN(Cc3ccc(Cl)c(Cl)c3)C(=O)[C@@H]21,-,-,-,0,-,-
COc1ccc(C(=O)C=Cc2cccs2)c(O)c1,-,-,-,0,-,-
CSc1cnc2c(=O)n(C)c(=O)[nH]c2n1,0,0,0,0,0,0
COc1cc(NC(=O)C(NC(=O)C2CCC(C)CC2)C(C)C)cc(OC)c1OC (stereo not drawn),-,-,-,0,-,-
O=C(NCCc1cccs1)C1CC(c2cccc(F)c2)=NO1 (stereo not drawn),0,0,0,0,0,0
O=C(NCc1ccc(Cl)cc1)C1(c2cccs2)CCOCC1,-,-,-,0,-,-
CO/N=C(\C(=O)N[C@@H]1C(=O)N2C(C(=O)OCOC(=O)C(C)(C)C)=C(C)CS[C@H]12)c1csc(N)n1,-,-,-,0,-,-
CCCCNC(=O)C(CC)Sc1nnc(-c2ccc(OC)c(OC)c2)c(-c2ccc(OC)c(OC)c2)n1 (stereo not drawn),-,-,-,0,-,-
COc1ccc(N(CC(=O)Nc2ccc3c(c2)OCCO3)S(C)(=O)=O)c(OC)c1,0,76.0,34.0,0,0,0
O=C(Nc1cccc2cccnc12)c1ccc(F)cc1,-,64.2,35.5,0,-,-
C[C@@H](C(=O)Nc1ccc2ccccc2c1)[C@H]1C[C@]1(C)[C@H](NC(=O)OCc1ccccc1)c1ccccc1,?,51,19,0,?,0
Cc1ccc(SCC(=O)Nc2ccc(N3CCN(C)CC3)c(F)c2)cc1,0,90,48,0,0,0
O=S(=O)(NCc1cn2ccccc2n1)c1cc(F)ccc1F,0,0,0,0,0,0
Cc1[nH]c(C)c(S(=O)(=O)Nc2ccc(OC(F)(F)F)cc2)c1C(=O)N1CCCCC1,0,0,0,0,0,0
Cc1ccc(CN=c2c([N+](=O)[O-])nn(-c3cccc(Cl)c3)n2O)cc1,0,0,0,0,-,0
COc1ccc(-n2nc(C(=O)NCCc3cccc(C)c3)c3c4ccccc4n(C)c3c2=O)cc1Cl,-,-,-,0,-,-
CN(CC(=O)Nc1ccc(Cl)c(Cl)c1)CC(=O)Nc1ccc2c(c1)OCO2,0,-,-,0,-,-
O=C(c1ccccc1)c1ccc(OCCCCN2CCCCC2)cc1,0,0,0,0,0,0
CCCCCCN(C(=O)CCCCCN1C(=O)NC(c2ccc(Cl)cc2)C(C(=O)OCc2ccccc2)=C1C)C(C(=O)NCCCC)c1ccc(OCC(=O)OC)c(C(=O)OC)c1 (stereo not drawn),0,0,0,-,0,0
COc1ccccc1NC(=O)CCCCCN1C(=O)c2cccc([N+](=O)[O-])c2C1=O,0,0,0,0,0,0
SMILES,SARS PLP yeast,Shiga inhibitor,Cycloheximide cs,Tb PYK inh,NS1 function inh,LmPK inh
O=C(Cn1c(CO)nc2ccccc21)NCCc1ccc(F)cc1,0,0,0,0,-,0
N#C/C(=C\c1ccc2c(c1)OCCO2)C(=O)NC1CCCCC1,?,0,39,0,0,0
CC(C)(C)NC(=O)Cn1c(-c2nonc2N)nc2ccccc21,0,0,0,0,0,0
COc1cc(OC)c(NC(=O)C(C)n2nc(-c3ccc(C)cc3)c3c(c2=O)CCCC3)cc1Cl (stereo not drawn),-,-,-,0,-,-
CC(C(=O)Nc1ccc2c(c1)OCCO2)N1Cc2ccccc2C1=O (stereo not drawn),0,0,21.2,0,0,0
Cc1c(/C=N/NC(=O)c2ccccc2O)c2ccccn2c1C(=O)c1ccc(F)cc1,0,0,15,0,?,0
Cc1cccc(C(=O)N2c3ccccc3C(=O)OC2c2ccc3c(c2)OCO3)c1 (stereo not drawn),0,0,21,0,0,0
COc1c(C)cccc1C(=O)NC(=S)Nc1ccccc1N1CCCC1,0,0,29.8,0,0,0
O=C(/C=C/c1ccc(O)c(O)c1)c1ccccc1O,0,72,41,0,0,?
CC(C)(C)OC(=O)C[C@@H]1C/C=C\C[C@H](CC(=O)NCCO)C(=O)NC[C@@H](c2ccccc2)OC1=O,0,-,-,0,-,-
CC(C)(C)c1ccc(-c2nc(N)nc(N)n2)cc1,0,0,33,0,0,0
CSc1nc2ccc(Br)cc2[nH]1,0,0,0,0,0,0
O=C(CCc1ccc(O)c(O)c1)N/N=C/c1ccc2c(c1)OCO2,0,0,33,0,0,?
C/C=C(/C)C(=O)O[C@H]1C[C@@]2(C)O[C@H]2[C@@H](OC(C)=O)C2(C)CC[C@@](O)(C(C)C)C12 (stereo partly drawn),-,0,0,-,-,-
O=C(Nc1ccc2c(c1)OCO2)c1ccc2c(c1)OCO2,0,67.2,39.6,0,0,?
S=c1[nH]nc(-c2ccc(Br)o2)n1Cc1ccccc1,0,0,0,10µM,0,?
O=C(O)c1ccc2c(=O)n3cc(C(=O)c4ccccc4O)cc(Cl)c3nc2c1,0,0,34.1,0,?,0
O=C(/C=C/c1ccco1)NC(=S)Nc1ccccc1N1CCCC1,0,0,0,0,0,0
Cc1ccc(-c2ccc(=O)n(CC(=O)NCCc3ccc(Cl)cc3)n2)cc1,-,-,-,0,-,-
Cc1ccc(NC(=O)Nc2cnccn2)cc1Cl,0,70,23,0,-,0
Cc1cc(C)cc(-n2c(O)c(C=Nc3ccc(N4CCOCC4)cc3)c(=O)[nH]c2=S)c1,0,0,0,0,0,0
C/C(=N/NC(=O)Nc1ccccc1)c1ccc(C)cc1,?,29,0,0,0,0
COc1c2c(cc3oc(=O)ccc13)OC(C)(C)C=C2,0,40,20,0,0,0
